This note sets out measurements from PubChem BioAssay (NCATS).

Values without a mark were called inactive. Inconclusive results are not listed. Activity calls are given as the source filed them. Unless noted, calls come from the whole dose curve; as a rule, active = well fitted curve in the direction sought with a large enough effect; inconclusive = small, poorly fitted or top-dose-only effect, or another doubt; inactive = no such curve, though single readings can be large; an effect the other way counts as inactive or inconclusive. Bounds are passed on as bounds.

Experiment [1] can be described thus: Cell Viability - Jurkat (AID 426;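 active = dose-dependent loss of cell ATP signal giving a full or clear fitted curve, ranked by lower potency value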;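 note: potency is the fitted concentration of half-maximal effect; cells exposed to compound for 40 hours at 37 °C before ATP read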). Conditions: qHTS. The gist of the method:
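Seed 5000 Jurkat E6-1 cells/well; add compound; incubate 40 hr at 37 °C; add CellTiter-Glo; wait 20 min at room temperature; read luminescence. Fit concentration-response with Hill equation for AC50.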
In general terms: In qHTS, concentration-response curves come from the screen itself.

Experiment [2] in a line: Cellular Toxicity (caspase-3) BJ (AID 658).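 Note: 0% = DMSO basal and 100% = 10 µM staurosporine.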 Conditions: BJ fibroblasts, luminescence; Potency: caspase-3 activation; series mostly up to 91.7 µM. The gist of the method: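 Luminescent aminoluciferin-substrate cleavage reports caspase 3/7 activity in normal human BJ fibroblasts after 16 hr compound exposure at 37 °C. Normalized to DMSO (basal) and 10 uM staurosporine (100%); AC50 from Hill fit of concentration-response.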

For experiment [3], the target named is Cytochrome P450 3A4 (Homo sapiens) (UniProt P08684). Kind of experiment: qHTS Assay for Inhibitors and Substrates of Cytochrome P450 3A4 (AID 884). Note: nearly all actives have a fitted effect of over 50% in size. Note: potency is the fitted concentration of half-maximal effect. The conditions noted are these: recombinant CYP3A4, Luciferin-PPXE luminescence; series mostly up to 57.1 µM. The gist of the method:
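20 nM human CYP3A4 with 25 uM Luciferin-PPXE (at KM) in 200 mM KPO4, preincubated 10 min with compound; NADPH regeneration started a 60 min RT reaction. Luciferin detected by luminescence, normalized to 57 uM ketoconazole as full inhibition.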

Experiment [4] addresses Estrogen receptor (Homo sapiens) (UniProt P03372). Kind of experiment: qHTS assay for small molecule antagonists of estrogen receptor alpha signaling (AID 588513; active = well fitted curve in the direction sought with a large enough effect in the signal ratio, with a control signal flat, not every such curve was filed as active; the % refers to the signal ratio; note: % is set by controls: 0 for no effect and ±100 for the full control effect). Conditions: ER-alpha-UAS-bla HEK293, beta-lactamase ratio, antagonist mode; series mostly up to 76.9 µM. The gist of the method: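 Beta-lactamase reporter, antagonist mode, HEK 293 GripTite cells; 0.5nM E2 stimulus, 18 h, 37 C; CCF4 dye 2 h RT; fluorescence. IC50 and efficacy from Hill fits, normalized to E2 and DMSO.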

Experiment [5] has the same target. Kind of experiment: qHTS assay for small molecule agonists of estrogen receptor alpha signaling (AID 588514; calls by dose curve;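 note: 0% = vehicle only and 100% = reference agonist; nearly all actives have a fitted effect of over 70% in size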). The conditions noted are these: ER-alpha-UAS-bla HEK293, beta-lactamase ratio, 18 h; series mostly up to 76.8 µM. The gist of the method:
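Reporter-gene assay. […] controls beta-lactamase in HEK 293 GripTite cells; after 18 hrs with compound, CCF4 substrate is added for 2 hrs and fluorescence is read.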

Experiment [6] addresses Peroxisome proliferator-activated receptor gamma (Homo sapiens) (UniProt P37231). The experiment can be described thus: qHTS assay for small molecule agonists of peroxisome proliferator-activated receptor gamma signaling (AID 588536; active = well fitted curve in the direction sought with a large enough effect in the signal ratio, with a control signal flat, not every such curve was filed as active; the % refers to the signal ratio;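 note: 0% = DMSO basal wells and 100% = rosiglitazone at 2 µM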). The conditions noted are these: HEK293 PPARg-UAS-bla, beta-lactamase ratio, 16 h, percent of rosiglitazone response, DMSO as zero; series mostly up to 76.7 µM. The gist of the method: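 PPAR-gamma-UAS-bla HEK293 cells in medium with 1% charcoal/dextran-treated FBS were exposed to compounds for 16 h at 37 C. Beta-lactamase activity was read with CCF4 substrate (405 nm excitation, 460/530 nm emission).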

Experiment [7] can be described thus: qHTS assay for small molecule agonists of the antioxidant response element (ARE) signaling pathway (AID 651741; active = well fitted activation curve with a large enough effect in the signal ratio; the % refers to the signal ratio; note: potency is the fitted concentration of half-maximal effect; for activation: % of control where 0% means no effect). The conditions noted are these: HepG2 ARE-bla reporter, beta-lactamase FRET ratio, 16 h; series mostly up to 96 µM. The gist of the method:
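ARE-bla HepG2 cells (beta-lactamase reporter under ARE control) were plated at 2,000 cells/well, preincubated 5 h at 37 C/5% CO2, then treated with DMSO-dissolved compounds for 16 h at 37 C; LiveBLAzer B/G FRET substrate added, fluorescence read after 2 h at room temperature.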

Experiment [8] is described as follows: qHTS assay for small molecule activators of the p53 signaling pathway (AID 651743; active = well fitted activation curve with a large enough effect in the signal ratio, not every such curve was filed as active; the % refers to the signal ratio; note: % of control where 0% means no effect). The conditions noted are these: HCT-116 p53RE-bla, beta-lactamase FRET ratio, 16 h; activation: stronger effect = higher value. The gist of the method: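 p53RE-bla HCT-116 cells with a stably integrated beta-lactamase reporter under p53 response elements were plated, rested 5 hours at 37 C/5% CO2, then exposed to compounds in DMSO for 16 hours at 37 C. LiveBLAzer B/G FRET substrate was read after 2 hours at room temperature.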

Experiment [9] in a line: qHTS assay for small molecule activators of the nuclear factor-kappa B (NF-kB) signaling pathway (AID 651749; active = well fitted activation curve with a large enough effect in the signal ratio; the % refers to the signal ratio; note: % of control where 0% means no effect). Conditions: NF-kB-bla ME-180 cells, beta-lactamase FRET ratio, 16 h; stronger effect = higher value. The gist of the method: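 ME-180 cells stably carrying a beta-lactamase reporter under an NF-kB response element were exposed to compound or DMSO vehicle for 16 hr at 37C, 5% CO2. Pathway activation was read by FRET, since reporter expression disrupts FRET.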

Experiment [10] deals with Nuclear receptor ROR-gamma (Homo sapiens) (UniProt P51449). The experiment can be described thus: qHTS assay for small molecule antagonists of the retinoid-related orphan receptor gamma (ROR-gamma) signaling pathway (AID 651802). Note: % is set by controls: 0 for no effect and ±100 for the full control effect; nearly all actives have a fitted effect of over 60% in size. Conditions: ROR-gamma antagonist cell reporter assay; series mostly up to 92.2 µM. In short, it runs like this: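 Antagonism is scored as a fall in luminescence from a RORE-luciferase reporter in CHO cells expressing ROR under a TET-inducible promoter, measured 16hr after doxycycline induction in the presence of compound.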

Experiment [11] is described as follows: qHTS assay for small molecule antagonists of the retinoid-related orphan receptor gamma (ROR-gamma) signaling pathway - cell viability counter screen (AID 720652; active = well fitted curve in the direction sought with a large enough effect in the repeat runs; an effect the other way counts as inactive or inconclusive;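 note: compound exposure lasted 16 hr before ATP read; % is set by controls: 0 for no effect and ±100 for the full control effect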). Conditions: RORgamma reporter cell line viability counter screen; series mostly up to 92.2 µM. In short, it runs like this: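 Cytotoxicity is quantified via intracellular ATP (CellTiter-Glo luminescence) in doxycycline-induced CHO ROR response element-luciferase reporter cells treated with compound for 16 hr at 37 C, 5% CO2.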

A short description of experiment [12]: Cell Viability - NIH 3T3 (AID 541).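 For activity change, negative = cytotoxicity: plate controls were DMSO alone for no effect and tamoxifen positive control for full effect.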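 Note: cells exposed to compound for 40 hours; nearly all actives have a fitted effect of over 25% in size.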 Note: potency is the fitted concentration of half-maximal effect. The conditions noted are these: NIH 3T3 cell viability, qHTS; activity change, negative = cytotoxicity: at 92.2 µM (top of the series). In short, it runs like this:
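AC50 values reflect concentration-dependent loss of intracellular ATP in NIH 3T3 cells after 40 hr treatment in complete culture medium, quantified by luciferase-based luminescence.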

Experiment [13] can be described thus: Cellular Toxicity (caspase-3) Mesangial (AID 660).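 Note: combined caspase 3 and 7 activity read by Caspase-Glo luminescence; cells exposed to compound for 16 h before the caspase read.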 Conditions: mesangial cells, normalized: DMSO 0%, 100 µM tamoxifen 100%; series mostly up to 91.7 µM. In short, it runs like this: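 Concentration-response qHTS: compound-induced rise in caspase 3/7 luminescence in human mesangial cells after 16 h, normalized to DMSO and 100 uM tamoxifen controls.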
Experiment [14] in a line: Cellular Toxicity (caspase-3) H-4-II-E (AID 663).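 Note: cells exposed to compound for 16 hr before readout.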 The conditions noted are these: H-4-II-E rat hepatoma; Potency: caspase-3 activation; series mostly up to 92.2 µM. In short, it runs like this: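 Luminescence from caspase-cleaved aminoluciferin substrate, read 20 min after reagent addition, reports caspase 3/7 activation in rat H-4-II-E cells after 16 hr compound exposure. Normalized to DMSO (basal) and 100 uM tamoxifen (100%); AC50 from Hill fits.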

For experiment [15], the target named is Vitamin D3 receptor (Homo sapiens) (UniProt P11473). Kind of experiment: qHTS assay for small molecule antagonists of vitamin D receptor signaling (AID 588541; calls by dose curve;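 note: receptor activated by calcitriol during compound treatment; % is set by controls: 0 for no effect and ±100 for the full control effect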). Conditions: HEK293T VDR-UAS-bla, beta-lactamase ratio, antagonist mode; series mostly up to 76.7 µM. The gist of the method:
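VDR-UAS-bla HEK293T cells (2000/well, 2% charcoal-stripped FBS) were treated with titrated compounds plus 1-alpha,25-dihydroxyvitamin D3 (50 nM or 3 nM final) for 16 h at 37 C. CCF4 beta-lactamase fluorescence was read; Hill fits gave IC50.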

The target of experiment [16] is Tumor necrosis factor (Homo sapiens) (UniProt P01375). Kind of experiment: qHTS assay to identify small molecules that stimulate Tumor Necrosis Factor-alpha (TNF-alpha) secretion (AID 651757; active = well fitted curve in the direction sought with a large enough effect in the signal ratio; the % refers to the signal ratio; note: 0% is about no effect). The conditions noted are these: Human cells, HTRF 665/615 ratio; series mostly up to 92.2 µM. The gist of the method:
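Secreted TNF-alpha from compound-treated THP-1 cells (17 hrs, 37 C) was quantified with a homogeneous time-resolved fluorescence antibody assay.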

Experiment [17] is described as follows: qHTS assay for small molecule activators of the human pregnane X receptor (PXR) signaling pathway (AID 720659; call rule not given here; note: 0% is about no effect). The conditions noted are these: DPX-2 HepG2 CYP3A4-luciferase, 24 h; series mostly up to 92.3 µM.
A short description of experiment [18]: Cellular Toxicity (caspase-3) SHSY5Y (AID 657). The conditions noted are these: SH-SY5Y caspase-3 activation; series mostly up to 91.7 µM. The gist of the method: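 Luminescent caspase-3/7 readout (aminoluciferin release) in SH-SY5Y cells after 16 h compound exposure in complete medium. Activity scaled between DMSO basal and 10 uM staurosporine as 100%; concentration-response fitted to Hill equation for AC50.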

Experiment [19] concerns the target Vitamin D3 receptor (Homo sapiens) (UniProt P11473). The experiment can be described thus: qHTS assay for small molecule agonists of vitamin D receptor signaling (AID 588543; calls by dose curve;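 note: 0% = DMSO basal and 100% = reference agonist control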). The conditions noted are these: HEK293T VDR-UAS-bla, beta-lactamase ratio, 16 h; series mostly up to 76.8 µM. In short, it runs like this:
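β-lactamase reporter, VDR-UAS-bla HEK293T, agonist mode. Cells plated 5 h at 37 °C, compound titration 16 h at 37 °C, CCF4 dye 2 h RT, ratio 460/530 nm. Hill fit → EC50, efficacy vs 50 nM 1α,25-(OH)2D3.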

Sequence of Tumor necrosis factor (Homo sapiens) (P01375 whole entry, looked up): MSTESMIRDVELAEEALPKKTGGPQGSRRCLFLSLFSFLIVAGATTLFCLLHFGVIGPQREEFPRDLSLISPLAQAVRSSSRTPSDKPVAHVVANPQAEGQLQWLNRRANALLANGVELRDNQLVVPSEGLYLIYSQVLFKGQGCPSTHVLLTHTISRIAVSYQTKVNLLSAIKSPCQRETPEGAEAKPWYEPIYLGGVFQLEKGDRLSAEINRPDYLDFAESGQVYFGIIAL
Sequence of Cytochrome P450 3A4 (Homo sapiens) (P08684 whole entry, looked up): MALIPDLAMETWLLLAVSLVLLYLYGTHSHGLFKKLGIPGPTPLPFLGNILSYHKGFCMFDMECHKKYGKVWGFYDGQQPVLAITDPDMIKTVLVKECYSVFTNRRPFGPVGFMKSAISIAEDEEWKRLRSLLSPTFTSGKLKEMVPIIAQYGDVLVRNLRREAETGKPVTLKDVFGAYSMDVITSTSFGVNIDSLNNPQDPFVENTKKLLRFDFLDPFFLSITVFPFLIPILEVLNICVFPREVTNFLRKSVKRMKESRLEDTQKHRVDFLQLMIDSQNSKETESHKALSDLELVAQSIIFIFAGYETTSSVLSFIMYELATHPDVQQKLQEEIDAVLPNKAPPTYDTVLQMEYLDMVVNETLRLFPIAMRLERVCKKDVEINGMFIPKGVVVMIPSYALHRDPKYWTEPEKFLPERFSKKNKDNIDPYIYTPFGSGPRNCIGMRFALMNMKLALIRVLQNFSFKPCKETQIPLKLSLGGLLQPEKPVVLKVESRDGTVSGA
Sequence of Peroxisome proliferator-activated receptor gamma (Homo sapiens) (P37231 whole entry, looked up): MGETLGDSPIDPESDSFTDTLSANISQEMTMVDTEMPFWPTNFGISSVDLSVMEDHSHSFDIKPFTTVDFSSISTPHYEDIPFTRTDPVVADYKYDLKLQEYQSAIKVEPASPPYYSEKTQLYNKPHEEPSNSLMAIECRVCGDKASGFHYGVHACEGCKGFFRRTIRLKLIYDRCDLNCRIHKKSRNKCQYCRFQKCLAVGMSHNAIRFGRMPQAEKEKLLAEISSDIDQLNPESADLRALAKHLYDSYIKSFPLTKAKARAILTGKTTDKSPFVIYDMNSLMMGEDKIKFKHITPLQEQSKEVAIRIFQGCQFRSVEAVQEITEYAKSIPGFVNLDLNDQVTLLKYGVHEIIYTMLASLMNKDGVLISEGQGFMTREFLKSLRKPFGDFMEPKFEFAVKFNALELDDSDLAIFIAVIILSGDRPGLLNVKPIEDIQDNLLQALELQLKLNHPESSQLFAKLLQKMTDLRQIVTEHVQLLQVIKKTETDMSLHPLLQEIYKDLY
Sequence of Nuclear receptor ROR-gamma (Homo sapiens) (P51449 whole entry, looked up): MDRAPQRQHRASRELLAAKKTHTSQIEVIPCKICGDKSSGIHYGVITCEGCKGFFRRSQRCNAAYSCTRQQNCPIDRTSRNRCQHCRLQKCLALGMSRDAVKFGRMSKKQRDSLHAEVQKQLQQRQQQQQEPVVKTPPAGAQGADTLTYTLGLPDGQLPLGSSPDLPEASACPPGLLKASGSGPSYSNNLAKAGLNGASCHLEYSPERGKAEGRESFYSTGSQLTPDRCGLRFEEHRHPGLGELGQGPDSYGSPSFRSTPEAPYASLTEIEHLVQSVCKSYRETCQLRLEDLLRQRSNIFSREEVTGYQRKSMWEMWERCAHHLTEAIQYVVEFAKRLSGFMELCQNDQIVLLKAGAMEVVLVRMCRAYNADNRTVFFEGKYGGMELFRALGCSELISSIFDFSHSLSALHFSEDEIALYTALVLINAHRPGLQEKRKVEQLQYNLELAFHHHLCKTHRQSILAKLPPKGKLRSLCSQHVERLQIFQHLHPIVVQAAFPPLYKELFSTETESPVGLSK
Sequence of Vitamin D3 receptor (Homo sapiens) (P11473 whole entry, looked up): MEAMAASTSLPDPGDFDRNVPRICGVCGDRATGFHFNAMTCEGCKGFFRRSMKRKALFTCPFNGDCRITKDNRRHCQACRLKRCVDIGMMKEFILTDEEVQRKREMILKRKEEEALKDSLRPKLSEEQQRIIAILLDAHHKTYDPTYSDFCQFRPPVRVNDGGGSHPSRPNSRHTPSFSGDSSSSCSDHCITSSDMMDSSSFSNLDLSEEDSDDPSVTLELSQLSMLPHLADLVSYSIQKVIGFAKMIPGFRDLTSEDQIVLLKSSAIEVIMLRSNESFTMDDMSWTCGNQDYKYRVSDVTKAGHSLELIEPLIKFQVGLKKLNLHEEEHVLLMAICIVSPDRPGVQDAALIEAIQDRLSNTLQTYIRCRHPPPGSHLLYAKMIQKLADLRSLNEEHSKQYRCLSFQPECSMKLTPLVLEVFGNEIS
Sequence of Estrogen receptor (Homo sapiens) (P03372 whole entry, looked up): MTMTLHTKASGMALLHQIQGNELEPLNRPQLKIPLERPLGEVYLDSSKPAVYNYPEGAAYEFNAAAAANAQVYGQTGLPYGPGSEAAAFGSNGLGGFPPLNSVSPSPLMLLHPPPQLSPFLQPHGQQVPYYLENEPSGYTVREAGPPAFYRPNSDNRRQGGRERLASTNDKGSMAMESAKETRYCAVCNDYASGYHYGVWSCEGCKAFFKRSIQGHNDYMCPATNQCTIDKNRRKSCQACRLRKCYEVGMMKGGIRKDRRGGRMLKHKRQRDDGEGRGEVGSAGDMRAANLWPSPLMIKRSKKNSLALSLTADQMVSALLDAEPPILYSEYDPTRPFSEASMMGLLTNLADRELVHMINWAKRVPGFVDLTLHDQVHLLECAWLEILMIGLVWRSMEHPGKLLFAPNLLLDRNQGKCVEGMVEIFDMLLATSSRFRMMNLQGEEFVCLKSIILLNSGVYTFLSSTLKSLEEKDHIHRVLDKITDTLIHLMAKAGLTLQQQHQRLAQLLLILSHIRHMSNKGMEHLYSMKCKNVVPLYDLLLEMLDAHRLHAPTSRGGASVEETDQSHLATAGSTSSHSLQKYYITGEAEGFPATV

As for `Nc1ccc(N=Nc2ccccc2)c(N)c1`, the Potency in [1] was more than 92 µM; in experiment [3] it was 12.6 µM (active); in [7], 42.2 µM (active). Further, the Potency result in [2], in experiment [5], in experiment [10] and in experiment [11] was “inactive” in each case. For the same molecule, the outcome in [4] and in experiment [6] was inactive. In addition, the activation is -4.52% in experiment [8] and -1.7% in [9].
Take `Brc1cc(Br)c(Oc2cc(Br)c(Br)cc2Br)cc1Br`: the activity change, negative = cytotoxicity in [12] was -6.22%. For the same molecule, the result in experiment [13], in experiment [4] and in [17] was inactive. Also, the Potency entry in experiment [14], in [3], in experiment [15], in [16] and in experiment [11] was “inactive” throughout. For the same molecule, in experiment [9], the activation is 3.12%.
As for `CC(C)(C)C(=O)C1C(=O)c2ccccc2C1=O`, the Potency in experiment [12] is 12.6 µM (active). The Potency result in experiment [18], in [2], in experiment [14], in experiment [3], in experiment [5] and in [15] was “inactive” in each case. In [19], the Potency entry is “inactive”. Besides, the outcome in experiment [4] was inactive. Moreover, the values for the activation in experiment [8] and in experiment [9] were 12% and 1.49%, respectively.
As to `C=CC(=O)CC`, the activity change, negative = cytotoxicity in experiment [12] is -11.9%. Further, the Potency entry in experiment [2], in experiment [3], in [15], in [19], in experiment [16] and in [10] was “inactive” each time. Moreover, the result in [6] was inactive. Further, in [8], the activation is -1.3%.
Turning to `O=C1c2ccccc2C(=O)C1(O)O`, the Potency is 34.4 µM (active) in [1] and 66.8 µM (active) in experiment [7]. For the same molecule, the Potency result in experiment [2], in experiment [14], in experiment [3], in experiment [5], in [15] and in [19] was “inactive” throughout. In addition, in experiment [16], the Potency entry was “inactive”. Besides, the molecule was classed as inactive in [13], in experiment [4] and in experiment [17]. The activation in [9] was -0.508%.
On to `Cc1ccccc1OCC1CO1` (stereo unspecified), for which the activity change, negative = cytotoxicity in experiment [12] is -29.7%. The call in experiment [13], in experiment [4], in [6] and in experiment [17] was inactive. The Potency result in experiment [14], in [3], in experiment [5], in [15], in experiment [19] and in [7] was “inactive” each time. Also, the Potency result in experiment [16], in experiment [10] and in [11] was “inactive” in each case. The activation is -0.32% in experiment [8] and -1.53% in [9].
`CC1=C(/C=C/C(C)=C/C=C/C(C)=C/C=O)C(C)(C)CCC1`: the Potency is 21.5 µM (active) in [1] and 29.8 µM (active) in experiment [7]. The Potency result in [15], in [19] and in [16] was “inactive” throughout. In [9], the activation was -2.37%.
